ELG1 repair inh: qHTS screen for small molecules that inhibit ELG1-dependent DNA repair in human embryonic kidney (HEK293T) cells expressing luciferase-tagged ELG1 | HEK293T ELG1-luciferase reporter, luminescence, 16 h; DNA damage induced by 5-fluorouridine | hit rate 2.3% among 330,000 | Potency, µM (doses to about 46.1 µM), inactives show top-dose activity change, negative = inhibition, hits mostly inhibitors | AID 504467, 2011; also: potency is read from the fitted curve at half-maximal effect; nearly all actives have a fitted effect of over 55% in size
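5-Fluorouridine DNA damage + compound/DMSO, 2,000 cells/well, 16 h, 37 °C/5% CO2. ONE-Glo, 30 min RT, luminescence. Readout = decrease in reporter signal.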
RORgamma inh: qHTS for inhibitors of ROR gamma transcriptional activity; hit rate 5.4% among 310,000; Drosophila S2 Gal4-RORgamma UAS-luciferase reporter, 20 h; Potency, µM (series often up to 53.6 µM), for the others: top-dose activity change, negative = inhibition, actives largely listed as inhibitors; AID 2551, 2010; Nuclear receptor ROR-gamma (Mus musculus), P51450; also: potency is read from the fitted curve at half-maximal effect; nearly all actives have a fitted effect of over 60% in size
Target sequence (P51450 whole entry, looked up, the tested form may be a part): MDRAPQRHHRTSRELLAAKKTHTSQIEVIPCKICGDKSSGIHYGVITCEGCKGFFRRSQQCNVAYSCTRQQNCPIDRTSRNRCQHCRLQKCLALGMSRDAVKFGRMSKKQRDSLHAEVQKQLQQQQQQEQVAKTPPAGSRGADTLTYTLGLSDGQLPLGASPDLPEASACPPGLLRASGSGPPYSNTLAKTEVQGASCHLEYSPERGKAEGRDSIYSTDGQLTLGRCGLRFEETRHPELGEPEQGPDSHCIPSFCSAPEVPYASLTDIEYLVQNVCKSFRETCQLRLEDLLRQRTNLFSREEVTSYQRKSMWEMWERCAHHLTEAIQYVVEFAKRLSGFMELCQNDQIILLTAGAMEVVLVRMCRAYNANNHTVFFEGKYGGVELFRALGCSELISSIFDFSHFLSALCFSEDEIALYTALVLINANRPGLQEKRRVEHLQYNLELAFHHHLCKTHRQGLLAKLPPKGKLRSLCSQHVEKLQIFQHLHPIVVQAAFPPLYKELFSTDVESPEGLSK
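In this cell-based reporter format, copper sulfate (700 uM final) drives Gal4–ROR gamma fusion expression from a metallothionein promoter in Drosophila Schneider cells; compounds preincubated 1 hr, reporter read after 20 hr at ambient temperature.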
Gal4-VP16 FLuc: VP16 counterscreen qHTS for inhibitors of ROR gamma transcriptional activity | Drosophila S2 Gal4-VP16 UAS-luciferase, luminescence, 20 h | Potency, µM (highest dose often 53.6 µM), inactives show top-dose activity, negative = inhibition, most hits filed as inhibitors | hit rate 3.5% among 310,000 | AID 2546, 2010;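 also: Gal4-VP16 expression switched on by copper sulfate through the metallothionein promoter; potency is read from the fitted curve at half-maximal effect; nearly all actives have a fitted effect of over 50% in size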
B2AR arrestin: qHTS assay of beta-arrestin-biased ligands of beta2-adrenergic receptor | Beta-2 adrenergic receptor (Homo sapiens), P07550 | Potency, µM (top dose mostly 46.1 µM), for inactives: at the highest dose activation, usual class: activators | hit rate 0.02% among 330,000 | beta-arrestin recruitment to beta2AR, cell-based reporter;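 also: potency is read from the fitted curve at half-maximal effect; 0% = DMSO controls and full agonism = EC100 isoproterenol or metaproterenol; nearly all actives have a fitted effect of over 65% in size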
TSHR antagonist: Antagonists of the Thyroid Stimulating Hormone Receptor: HTS campaign; activity change, negative = inhibition, % at 11.5 µM; Thyrotropin receptor (Homo sapiens), P16473; TSHR-expressing cells, TSH-stimulated cAMP HTRF, 2 h; active compounds read low; AID 504810, 2011; hit rate 0.2% among 330,000;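 active = activity change below a set negative limit, meaning inhibition stronger than a set level, cut at about -70% in these data; inconclusive = activity change between two set negative limits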
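Competitive HTRF cAMP read-out (cryptate anti-cAMP antibody, cAMP-d2; 30 min, room temperature) in freshly harvested TSHR cells. Compounds added before TSH at EC80 (4nM final), followed by 2 hours' incubation at 37 deg C.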
The depositor's hits bear a star; ? = inconclusive; / = no result given; [ ] = remark or other dose. A selection: hits, their analogues and other compounds. The true share with any hit is near 7.5%. Unless noted, calls follow the shape of the dose curve; as a rule, active = well fitted curve in the direction sought with a large enough effect; inconclusive = small, poorly fitted or top-dose-only effect, or another doubt; inactive = no such curve, though single readings can be large; an effect the other way counts as inactive or inconclusive. Unless noted, % is scaled to controls: 0 for no effect and ±100 for the full control effect.

SMILES	ELG1 repair inh	RORgamma inh	Gal4-VP16 FLuc	B2AR arrestin	TSHR antagonist
COc1cc(Br)c(-c2sc(Nc3ccccc3)n[n+]2-c2ccc(F)cc2)cc1OC	0%	6.3µM*	-20%	-1%	-9
Cc1cccc(C(=O)OCC(=O)NCCNC(=O)COC(=O)c2cccc(C)c2C)c1C	-4%	13µM*	?	0%	-5
COc1ccc(CNC(=O)C(c2ccco2)N(C(=O)Cc2cccs2)c2cccnc2)cc1 (stereo not given)	-17%	19%	-11%	0%	54
CC(=O)Oc1ccc(C(=C2CCCCC2)c2ccc(OC(C)=O)cc2)cc1	/	12%	3%	/	/
N#C/C(=C\c1cccc(Br)c1)C(=O)N1CCCCC1	?	2.5µM*	?	0%	3
CCn1c(=S)[nH]c2sc3c(c2c1=O)CCCC3	-5%	0.45µM*	0.63µM*	0%	19
COc1cc(/C=C2\CC/C(=C\c3cc(OC)c(O)c(OC)c3)C2=O)cc(OC)c1O	7.3µM*	?	?	0%	-17
CC(=O)/C(=N\Nc1ccc(Cl)cc1)Sc1nnc(-c2ccccc2)n1-c1ccccc1	?	6.3µM*	6.3µM*	2%	-15
CCOc1cc2[nH]c(=S)n(CCCOC)c(=O)c2cc1OCC	-8%	11µM*	?	-1%	-8
COC(=O)c1c(NC(=O)c2ccco2)sc2c1CC(C)(C)NC2(C)C	9.2µM*	-11%	-26%	-2%	41
COCCOC(=O)c1ccccc1C(=O)OCCOC	/	-9%	9%	/	/
Cc1sc2ncnc(Sc3ccccc3C(=O)Nc3ccc(Br)cc3)c2c1C	?	10µM*	8.9µM*	0%	-13
CCc1ccc(-c2nn(-c3ccccc3)cc2C2SCC(=O)N2Cc2ccco2)cc1 (stereo not given)	?	33%	9%	6%	5
Cc1ccc(NC(=O)CC2S/C(=N/N=C/C=C/c3ccccc3)NC2=O)cc1Cl (stereo not given)	18%	4µM*	4µM*	0%	-3
CSc1nc(N)nc(SCC(=O)C23CC4CC(CC(C4)C2)C3)c1C#N	21µM*	?	-16%	0%	-36
CC(C)CC(=O)NC(c1ccccc1Cl)c1c(O)ccc2ccccc12 (stereo not given)	-4%	-5%[10 µM]	-13%	7%	0
O=C(Nc1cc(Cl)ccn1)C1CCN(S(=O)(=O)c2cccs2)CC1	8.2µM*	?	-6%	0%	-27
CN1CCN(CC(=O)N2CCn3c4c(c5cc(C6CCCCC6)ccc53)CCCC42)CC1 (stereo not given)	?	2.2µM*	?	0%	/
COc1cc(OC)cc(C(=O)NC(=S)Nc2ccc3c4c(cccc24)CC3)c1	-4%	?	5.6µM*	0%	0
O=C(Nc1nnc(CSCc2ccc(F)cc2)s1)c1cccc([N+](=O)[O-])c1	-19%	11µM*	20µM*	0%	?
CCc1ccccc1NC(=O)CN(C)C(=O)CSc1nnc(Nc2ccc(C)cc2)s1	?	41%	-6%	0%	-4
COc1ccc(S(=O)(=O)NC(CC(=O)NCC2CCCO2)c2ccco2)cc1 (stereo not given)	12%	29%	22µM*	-2%	29
O=C(c1cc(-c2ccccc2Cl)on1)N1CCCC1	?	13µM*	?	-1%	4
CCC(C)O (stereo not given)	/	5%	11%	/	/
O=S(=O)(Nc1nc2ccccc2nc1NCc1ccco1)c1ccccc1	-13%	20%	5%	0%	0
SMILES	ELG1 repair inh	RORgamma inh	Gal4-VP16 FLuc	B2AR arrestin	TSHR antagonist
CCOC(=O)c1c(NC(N)=O)sc(C)c1C	?	23%[0.365 µM]	/	0%	-3
CN(c1ccccc1)S(=O)(=O)c1cccc(NC(=O)CSc2nncs2)c1	?	37%	22µM*	-1%	-20
CCn1c2ccccc2c2cc(Nc3cc(C)nc4ncnn34)ccc21	?	20µM*	?	0%	6
Cc1cc([N+](=O)[O-])cc(/C=N/n2c(C)nc3ccccc3c2=O)c1O	?	13µM*	5%	0%	3
CCC1=NN(C(=O)Cc2ccc([N+](=O)[O-])cc2)C(O)(c2ccncc2)C1 (stereo not given)	3%	18µM*	3%	0%	-5
Cc1c(C(=O)Nc2nc3ccccc3[nH]2)oc2ccc(Br)cc12	?	5.6µM*	4.5µM*	0%	-3
CCCCOC(=O)c1ccc(NC(=O)c2nn(C)cc2Br)cc1	3%	37%	3.5µM*	0%	-19
CCN(CC(=O)Nc1ccc(NC(C)=O)cc1)C(=O)/C=C/c1c(C)nn(-c2ccc(F)cc2)c1C	8.2µM*	-25%	11%	0%	-7
CSc1cccc(NC(=S)N(CCCN2CCC(C)CC2)Cc2cccs2)c1	-15%	13µM*	8%[10 µM]	0%	2
CCCc1cc(-c2n[nH]c(=S)n2CC)cs1	?	7.1µM*	11µM*	0%	-4
S=c1[nH]nc(-c2ccccn2)n1/N=C/c1ccc(Br)s1	?	7.1µM*	7.9µM*	0%	-12
CCC(C)NC(=O)c1cn(CC)c2ccc(S(=O)(=O)N3CCCCCC3)cc2c1=O (stereo not given)	6.5µM*	12%	2%	-1%	-1
Cc1ccc(NC(=S)NCc2ccc3c(c2)OCO3)cc1C	?	13µM*	?	-1%	1
Cc1ccc2cccc(Oc3ncnc4scc(-c5ccccc5)c34)c2n1	-17%	?	-5%	0%	-84*
CC(=O)N1CCN(CC(=O)Nc2ccccc2C(=O)NCc2ccc(C)cc2)CC1	-15%	24%	5%	0%	29
S=c1[nH]nc(-c2ccccc2Cl)n1CC1CCCO1 (stereo not given)	8%	-8%	-7%	0%	5
COc1ccccc1N1CCN(S(=O)(=O)CCNC(=O)Cc2ccc(F)cc2)CC1	?	/	/	0%	6
O=c1c2ccccc2nc(-c2ccc(Cl)c(Cl)c2)n1O	-19%	?	?	0%	-3
C[C@@H]1OC(O[C@H]2[C@H](Oc3cc(O)c4c(=O)c(O)c(-c5ccc(O)cc5)oc4c3)O[C@H](CO)[C@@H](O)[C@@H]2O)[C@H](O)[C@H](O)[C@H]1O (stereo not given in full)	/	10%	-4%	/	/
CCOc1ccc(OCCCC(=O)Nc2nc3ccccc3[nH]2)cc1	8%	-39%	1%	1%	16
